# In PubChem BioAssay (Tox21):
# Values joined by “and” are separate entries in the source; they are usually repeats but may differ in a detail not shown here. Equal values may be shown once. Records with an inconclusive call do not appear. Entries that show only a call come without a potency. Some structures have more than one record in an assay (separate samples or runs), and their calls can disagree. Active and inactive are the calls of the source. The call rests on the fitted dose curve; in most records, active means well fitted cell-killing curve with a large enough effect in the repeat runs; inconclusive means weak or mixed curves, or effect the other way; inactive means no such curve, though single readings can be large or run the other way.
# Experiment: qHTS assay for identifying genotoxic compounds that show differential cytotoxicity against isogenic chicken DT40 cell lines with known DNA damage response pathways - wild type cell line (AID 743012); further: nearly all actives have a fitted effect of over 60% in size
# Details: DT40 wild type chicken cells viability, CellTiter-Glo, 40 h; series mostly up to 68.4 µM; activity change, negative = cytotoxicity: at the top concentration
# Description: U.S. Tox21 Program National Center for Advancing Translational Sciences [NCATS] NIH Chemical Genomics Center [NCGC] U.S. Environmental Protection Agency [EPA] National Institutes of Environmental Health Sciences [NIEHS] National Toxicology Program [NTP] U.S. Food and Drug Administration [FDA] Tox21 Assay Overview: DNA repair pathways play a critical role in cellular homeostasis by repairing DNA damage induced by endogenous processes and xenobiotics. Isogenic chicken DT40 cell lines deficient in different DNA repair pathways can be used to identify genotoxic compounds and aid in characterizing the nature of the DNA damage induced. Two DNA repair-deficient cell lines with disrupted genes, Rad54/Ku70 or Rev3, were used to screen the Tox21 10K compound library. Possible genotoxicity was based on the presence of a significant increase in cytotoxicity in one or more of the DNA repair-deficient cell lines compared to that observed in the parental DNA repair-proficient cell line. CellTiter Glo viability assay (Promega, Madison, WI) was used to measure cell viability in these cells after compound treatment. This assay includes the data from the wild type cell line.
# Tox21 Assay Protocol Summary: 300 DT40 wild type cells in 5 uL/well were dispensed into white, solid-bottom 1536-well plates using a Multidrop Combi (ThermoFisher Scientific, Waltham, MA) dispenser. After the assay plates were incubated at 37 C/5% CO2 for approximately 0.5 hour, 23 nL of compounds dissolved in DMSO, positive controls or DMSO only was transferred into the assay plate by a pintool work station (Kalypsys, San Diego, CA). The assay plates were incubated at 37 C/5% CO2 for 40 hours. After 5 uL per well of CellTiter-Glo reagent was added into each well of the assay plates, the plates were incubated for 30 min at room temperature and the luminescence intensity of the plates was measured using a ViewLux (PerkinElmer, Shelton, CT) plate reader.
# Potency means the concentration at half of the fitted maximal effect.
SMILES,Potency,"activity change, negative = cytotoxicity"
CN=C=S,inactive,
[N-]=[N+]=[N-],inactive,
Cc1ccccc1O,inactive,
c1ccc(-c2ccccc2)cc1,inactive,
O=C(O)c1ccccn1,,0.323% (inactive)
COc1ccc2c3c1O[C@H]1[C@@H](O)C=C[C@H]4[C@@H](C2)N(C)CC[C@@]341,,9.2% [at 95 µM] (inactive)
ClCCBr,,5.59% (inactive)
CN(C)CCO,inactive,
CCN(CC)c1ccccc1,inactive,
CC(C)C1(C)N=C(c2nc3ccccc3cc2C(=O)O)NC1=O (stereo not given),,2.06% (inactive)
Nc1c(Cl)c(Cl)nc(C(=O)O)c1Cl,inactive,
Clc1ccc(Cl)cc1,inactive,
CCN(CC)CCO,inactive,
ClCc1cccnc1,inactive,
CCCC1COC(Cn2cncn2)(c2ccc(Cl)cc2Cl)O1 (stereo not given),55.5 µM (active) and 12.2 µM (active),
CN(N=O)c1ccccc1,,-3.89% (inactive)
CC(C)N1C(=O)c2ccccc2NS1(=O)=O,inactive,
O=c1[nH]c2ccccc2c(=O)o1,inactive,
Clc1ccccc1Cl,inactive,
O=[N+]([O-])c1ccc(Oc2ccc(Cl)cc2Cl)cc1,inactive and 61.1 µM (active),

SMILES,Potency,"activity change, negative = cytotoxicity"
CC(C)(Cl)Cl,,13.9% (inactive)
Cn1cc(-c2ccccc2)c(=O)c(-c2cccc(C(F)(F)F)c2)c1,,25.1% (inactive)
c1ccc2c(c1)Oc1ccccc1O2,inactive,
CCOP(=S)(OCC)SCCSCC,inactive,
CCC[CH2][Sn]([Cl])([Cl])[Cl],inactive,
CCCCN(CC)C(=O)SCCC,inactive,
Cc1ccc([N+](=O)[O-])cc1C,inactive,
CCC(C)(CC)c1cc(NC(=O)c2c(OC)cccc2OC)on1,52.4 µM (active),
CCOP(=S)(OCC)Oc1cnc2ccccc2n1,54.5 µM (active),
CC(C)(C)OOC(=O)c1ccccc1,,10.9% (inactive)
Cc1cc(-c2cc(C)c(N)c(C)c2)cc(C)c1N,,0.743% (inactive)
O=C(NC(=O)c1c(F)cccc1F)Nc1cc(Cl)c(OC(F)(F)C(F)C(F)(F)F)cc1Cl (stereo not given),3.35 µM (active),
c1ccc(OP(Oc2ccccc2)Oc2ccccc2)cc1,inactive,
CCCCOC(=O)c1ccccc1C(=O)OCCCC,24.3 µM (active),
CCC12COCN1COC2,inactive,
Nc1ccccc1C(=O)O,inactive,
CCCCCCCCCCCC#N,inactive,
COP(N)(=O)SC (stereo not given),,20% (inactive)
CCOC(=O)c1ccccc1C(=O)OCC,inactive,
Cc1cccc([N+](=O)[O-])c1,inactive,
